# Source: PubChem
# HCMV antiviral: qHTS Assay for inhibitors of the human cytomegalovirus (HCMV); HFF cells, HCMV-luciferase reporter, 72 h; stronger effect = lower value; activity change, negative = inhibition, % at 57.5 µM; 410,000 tested, 4.5% active; in the data active means activity change below about -60%; inconclusive means no clear call, values can overlap the other calls; inactive means above about -39%
#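 Human foreskin fibroblasts infected with luciferase-reporter HCMV at MOI 1 PFU/cell, compounds at two doses. Luciferase measured 72 h post infection; normalized to buffer-only basal and Salinomycin (10uM) controls.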
# Lassa entry inh: qHTS for Inhibitors of binding or entry into cells for Lassa Virus | 300,000 tested, 1.2% active | Potency, µM (highest dose often 37.9 µM), for the others: at the top dose activity change, negative = inhibition, most hits filed as inhibitors | AID 540256, 2011 | Lassa virus pseudotype entry inhibition, cell reporter; calls by dose curve; tested in HEK293 cells; further: potency means the concentration at half of the fitted maximal effect; nearly all actives have a fitted effect of over 50% in size
# MARV entry inh: qHTS for inhibitors of binding or entry into cells for Marburg Virus; Marburg virus pseudotyped entry inhibition, cell reporter; Potency, µM (series often up to 37.8 µM), without a hit: top-dose activity change, negative = inhibition, actives largely listed as inhibitors; 300,000 tested, 1.8% active; AID 540276, 2011; calls by dose curve; tested in HEK293 cells; further: potency means the concentration at half of the fitted maximal effect
# FMDV inh: High Throughput Screening for Foot and Mouth Disease Virus Antivirals; FMDV antiviral cell-based qHTS; AID 1159524, 2015; Potency, µM (series often up to 57.9 µM), for inactives: at the top dose activity change, negative = inhibition, actives largely listed as inhibitors; 410,000 tested, 1.2% active; calls by dose curve; tested in HEK293T cells; further: read-out not given here; potency means the concentration at half of the fitted maximal effect; nearly all actives have a fitted effect of over 45% in size
# VACV Venus inh: qHTS for Stage-Specific Inhibitors of Vaccinia Orthopoxvirus: Venus Reporter Primary qHTS. Potency, µM (titrated, usually from 36.5 µM), inactives show at the top dose activity change, negative = inhibition, usual class: inhibitors. Vaccinia virus Venus reporter expression, fluorescence. 330,000 tested, 0.46% active; calls by dose curve; tested in A549 cells; further: potency means the concentration at half of the fitted maximal effect; nearly all actives have a fitted effect of over 30% in size
# VACV mCherry inh: qHTS for Stage-Specific Inhibitors of Vaccinia Orthopoxvirus: mCherry Reporter Primary qHTS | Vaccinia virus mCherry reporter infection, fluorescence | Potency, µM (series often up to 36.5 µM), for inactives: top-dose activity change, negative = inhibition, hits mostly inhibitors | 310,000 tested, 0.63% active; calls by dose curve; tested in A549 cells; further: potency means the concentration at half of the fitted maximal effect; nearly all actives have a fitted effect of over 35% in size
# Numbers without * were called inactive; i = inactive; ? = inconclusive; / = not tested or not shown; [ ] = remark or other dose. Compounds with a hit are over-represented: about 6.5% of the library has one in this group of screens. On the % scale 0 is the no-effect control and ±100 the full control effect.
SMILES,HCMV antiviral,Lassa entry inh,MARV entry inh,FMDV inh,VACV Venus inh,VACV mCherry inh
CCOc1ccc(CNC(=O)Cn2cc3c(n2)-c2c(oc(C(=O)N4CCOCC4)c2C)CC3)cc1,-63.2*,-26.7%[46.1 µM],/,-29.8%,-22.0%,-2.2%
Cc1c(C(=O)NCCN(C)C)oc2c1-c1nn(Cc3cccc(Cl)c3)cc1CC2,-68.4*,22.7%[46.1 µM],/,-14.5%,-3.9%,-5.9%
CCn1c(-c2cccc(OC)c2)nc2cc(NC(C)=O)cc(C(=O)N3CCC[C@H]3C(=O)OC)c21,/,/,/,-5.8%,-0.3%,-8.3%
COc1ccccc1CNC(=O)C1(C)CCN1Cc1ccc2ccccc2c1 (stereo not given),104.2,/,/,?,-4.9%,?
O=C1CCCCN1CCC(=O)N1CCOc2ccc(C(O)C3CCCCC3)cc2C1 (stereo not given),/,/,/,-13.1%,-7.7%,-11.0%
CC(C)C[C@H](NC(=O)NCc1ccc(F)cc1)C(=O)O,5.5,-2.6%,8.0%,3.8%,-2.7%,i
Cc1sc2ncnc(N3CCN(CCOc4ccc(Cl)cc4)CC3)c2c1C,-93.2*,?,?,?,/,/
CCN(CC)CC(O)c1cccn1-c1ccc(CNC(=O)NC(C)C)cc1 (stereo not given),-65.9*,-7.4%,-5.4%,-2.9%,/,/
CC(=O)Nc1ccc(S(=O)(=O)NC(C)C(=O)NCC(c2ccco2)N2CCCCC2)cc1 (stereo not given),0.0,/,/,0.2%,/,/
CN(CC(=O)Nc1ccccc1-c1ccccc1)Cc1ccccc1Cl,?,-7.6%,11.2µM*,-22.7%,-5.7%,-0.6%
COc1ccc(Cl)cc1N1CC(c2nc3ccccc3[nH]2)CC1=O (stereo not given),-98.9*,/,/,-26.4%,-4.4%,-10.5%
O=C(C=Cc1ccccc1)c1cc(Br)ccc1O,-21.9,?,-1.9%,?,-8.1%,-12.3%
CCc1ccc2c(CN3CCN(Cc4ccccc4)CC3)cc(=O)oc2c1,-3.6,0.8%,-2.9%[46.1 µM],0.0%,-16.6%,54.6%
CN(C)c1ccc(/C=C/c2cc(N(C)C)nc3ccccc23)cc1,/,/,/,/,-12.7%,-20.1%
CCN(CC)S(=O)(=O)c1cccc(S(=O)(=O)c2cccc(S(=O)(=O)N(CC)CC)c2)c1,-68.6*,?,?,-4.4%,/,/
O=C(O)C1Cc2ccccc2N2CCCC12 (stereo not given),-61.1*,10.0%[46.1 µM],-0.6%[46.1 µM],-8.3%,-5.6%,1.7%
Cc1cccc(-n2c(O)c(C=Nc3cc(O)ccc3C)c3ccccc3c2=O)n1,?,5.7%,?,-16.8%,-11.2%,-1.7%
O=C(Nc1nnc([C@@H]2C[C@H](O)[C@@H](CO)O2)s1)c1cccc(C(F)(F)F)c1,14.2,/,/,6.6%,-9.3%,28.3%
CSCCC(c1nnnn1C1CCCC1)N1CCC(n2c(=O)[nH]c3ccccc32)CC1 (stereo not given),?,/,/,-23.2%,4.1%,16.2%
O=C(CSc1nc2ccccc2o1)Nc1nc2c(s1)CCCC2,-86.1*,/,/,?,/,/
CCCCN(CCCC)C(=S)N/N=C/c1c(C)[nH]n(-c2ccccc2)c1=O,-0.5,?,?,-23.6%,-19.8%,?
COc1cc(Nc2nc(-c3ccccc3)c3cc(C)ccc3n2)cc(OC)c1OC,97.4,?,?,?,-20.9%,-29.3%
CCCn1c(SCC(=O)NC2CCCCC2)nnc1-c1cccnc1,-65.4*,0.8%[46.1 µM],-0.2%[46.1 µM],6.1%,-16.1%,-1.2%
Cc1cccc(C)c1-n1nnnc1C(c1cc2ccccc2o1)N1CCN(C/C=C/c2ccccc2)CC1 (stereo not given),-61.9*,/,/,-5.0%,-11.0%,10.6%
O=C(C1CCCN(S(=O)(=O)c2ccc(Br)s2)C1)N1CCN(c2ccccc2)CC1 (stereo not given),-12.9,?,?,?,-22.6%,-17.4%
SMILES,HCMV antiviral,Lassa entry inh,MARV entry inh,FMDV inh,VACV Venus inh,VACV mCherry inh
O=C1CC(c2nc3ccccc3[nH]2)CN1c1ccccc1F (stereo not given),19.5,/,/,-18.0%,-10.8%,i
O=C(C1CCCN(S(=O)(=O)c2ccc(Br)s2)C1)N1CCCCCC1 (stereo not given),-16.8,-12.6%,-9.7%,?,-25.7%,/
N=C1Sc2ccccc2C2=NCCCN12,/,/,1.58µM*,/,/,/
CC(C)(C)n1nnnc1C(C1CC1)N1CCC(n2c(=O)[nH]c3ccccc32)CC1 (stereo not given),-10.2,/,/,-25.9%,3.9%,24.5%
C=CCN1C[C@@H](C)N([C@H](c2ccc(C(=O)N(CC)CC)cc2)c2cccc(OC)c2)C[C@@H]1C,/,?,15.8µM*,/,/,/
CSc1ncccc1C(=O)NCC1Cc2cc(F)cc(-c3cncnc3)c2O1 (stereo not given),/,/,/,-22.1%,-2.0%,-12.0%
CCN(CC)c1ccc(C(NC(=O)C(C)C)c2ccc3cccnc3c2O)cc1 (stereo not given),-98.7*,/,/,-21.6%,?,?
c1ccc(-n2nnnc2NCCc2c[nH]c3ccccc23)cc1,1.1,-17.7%,-4.9%,54.1%,/,/
O=[N+]([O-])/C(C(=C(Cl)Cl)N1CCN(Cc2ccccc2)CC1)=C1\NCCN1Cc1ccc(Cl)nc1,-14.3,-11.3%,?,12.2%,?,10µM*
CSc1nc(N)n2nc(-c3ccccc3)cc2n1,447.1,-10.6%[46.1 µM],?,0.2%,-19.2%,i
CCCCc1nc(NCCNC(=O)c2ccco2)c(C#N)c2c1CSC(C)(C)C2,16.4,3.2%,-14.6%,?,/,/
O=C(/C=C/c1ccccc1)Nc1cccc(C(=O)O)c1,48.7,/,/,10µM*,-6.3%,-11.0%
c1ccc(CNc2nnnn2-c2ccccc2)cc1,-71.8*,-13.2%,16.6%,19.9%,/,/
CSc1cccc(NC(=O)CSc2ncccc2C(=O)Oc2cccc([N+](=O)[O-])c2)c1,12.6,13.6%,-4.7%,0.0%,-17.8%,-1.5%
COc1ccc(NC(=O)N(C)C[C@H]2Oc3ccc(NS(=O)(=O)c4cccs4)cc3C(=O)N([C@H](C)CO)C[C@@H]2C)cc1,8.3,/,/,-8.2%,-9.8%,i
Cc1cc2[nH]c3ccccc3c2c(C)n1,-98.0*,-5.9%,?,-26.5%,-28.7%,-2.2%
Cc1n[nH]c(C)c1S(=O)(=O)N1CCCC(C(=O)N2CCN(c3ccc(Cl)cc3)CC2)C1 (stereo not given),-75.6*,?,?,20µM*,?,?
O=C(O)C1CCCN(S(=O)(=O)c2ccc(Br)s2)C1 (stereo not given),-62.1*,24.6%,15.2%,-9.8%,-0.6%,i
CC(C)n1c(=O)[nH][nH]c1=S,-31.3,13.4%,-1.5%[46.1 µM],-5.5%,-7.4%,i
